Data published in PubChem BioAssay.
“And” between values parts separate entries of the source, which are not always exact repeats. Equal entries are not always repeated. The source made the active and inactive calls.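 The calls were made as follows, unless noted: active = inhibition at or above 50% relative to wild type and mutant plate controls; inactive = inhibition below 50%.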

How the values were obtained:
[1] = inhibitors of TNFa-induced NFkB p65 translocation, primary screen, imaging, HUVEC, MLSMR starter and 10KST1 sets (AID 438;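 active = inhibition above 20% together with a positive visual image hit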;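 also: compound added about 3h40 before a 20 min TNFalpha stimulation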;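 as to inhibition: signal is the nuclear over cytoplasmic p65 intensity ratio per well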); settings: HUVEC TNFa-induced p65 nuclear translocation; cell count: measured here: nuclei count (cytotoxicity indicator), at 2.08 µM; inhibition: at 2 µM, stronger effect = higher value, 0% TNFa-plus-vehicle, 100% no-TNFa wells
[2] = inhibitors of mutant huntingtin aggregation, primary screen, imaging, exon1htt(103Q)mCFP cells, high-content imaging (AID 483;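 active = visual image review flags a hit and inhibition of aggregation exceeds 20%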;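 also: compound exposure lasted 3 days before fixation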;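 as to nuclei count: percent of the per-plate median nuclei count of sample wells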); settings: exon1htt(103Q)mCFP cell line, aggregate imaging, at 2 µM; inhibition of aggregation: stronger effect = higher value; nuclei count: measured here: cell count, toxicity
[3] = inhibitors of E-selectin induction by TNFa, primary screen, imaging, HUVEC, immunofluorescence, MLSMR starter and 10KST1 sets (AID 487;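 active = visually confirmed hit in the image check and inhibition above 20%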;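 as to inhibition: signal is fraction of cell area covered by stained E-selectin grains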;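 as to nuclei count: 100% = median nuclei count of all wells on the same plate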); settings: HUVEC TNFalpha-induced E-selectin immunofluorescence imaging, at 2 µM; inhibition: stronger effect = higher value; nuclei count: measured here: cell number, toxicity
[4] = DUSP6 inhibitors restoring Erk phosphorylation by chemical complementation, primary imaging in DUSP6-transfected HeLa (AID 609;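 active = compounds giving at least 50% inhibition in the cell-based MKP-3 phosphatase rescue imaging test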;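 as to inhibition: phospho-Erk level distribution per well compared with pooled transfected vehicle control wells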); settings: HeLa MKP-3 transfected, phospho-Erk imaging KS statistic, at 10 µM, cells stimulated with TPA for 15 min
[5] = biological target: Dual specificity protein phosphatase 6 (Homo sapiens) (UniProt Q16828); test: as above; settings: HeLa MKP-3 transfected, phospho-Erk imaging KS statistic; at 10 µM; stronger effect = higher value; cells stimulated with TPA for 15 min
Sequence of Dual specificity protein phosphatase 6 (Homo sapiens) (Q16828 whole entry, looked up): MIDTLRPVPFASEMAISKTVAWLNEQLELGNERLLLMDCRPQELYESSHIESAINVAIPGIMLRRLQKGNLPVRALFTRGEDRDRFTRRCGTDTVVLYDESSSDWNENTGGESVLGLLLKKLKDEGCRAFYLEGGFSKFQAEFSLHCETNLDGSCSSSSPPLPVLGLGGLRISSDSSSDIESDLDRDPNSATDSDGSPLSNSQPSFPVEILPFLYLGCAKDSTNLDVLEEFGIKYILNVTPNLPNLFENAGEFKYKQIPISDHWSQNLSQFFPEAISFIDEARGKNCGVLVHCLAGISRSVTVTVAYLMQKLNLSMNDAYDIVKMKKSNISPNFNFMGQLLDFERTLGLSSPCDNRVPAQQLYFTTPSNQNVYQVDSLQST

[6] = biological target: Voltage-gated potassium channel subunit beta-2 (Rattus norvegicus) (UniProt P62483); test: KvBeta enzyme negative modulators, primary screen, biochemical, NADPH fluorescence (AID 622;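 active = fluorescence slope higher than the sample average by over 3 SD, cut at about -0.22 in these data, passing the limit was not always enough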;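 also: slope of raw intensity against log time taken from 70 to 1610 s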); settings: recombinant KvBeta, 4-cyanobenzaldehyde reduction, at 10 µM, stronger effect = higher value
Sequence of Voltage-gated potassium channel subunit beta-2 (Rattus norvegicus) (P62483 whole entry, looked up): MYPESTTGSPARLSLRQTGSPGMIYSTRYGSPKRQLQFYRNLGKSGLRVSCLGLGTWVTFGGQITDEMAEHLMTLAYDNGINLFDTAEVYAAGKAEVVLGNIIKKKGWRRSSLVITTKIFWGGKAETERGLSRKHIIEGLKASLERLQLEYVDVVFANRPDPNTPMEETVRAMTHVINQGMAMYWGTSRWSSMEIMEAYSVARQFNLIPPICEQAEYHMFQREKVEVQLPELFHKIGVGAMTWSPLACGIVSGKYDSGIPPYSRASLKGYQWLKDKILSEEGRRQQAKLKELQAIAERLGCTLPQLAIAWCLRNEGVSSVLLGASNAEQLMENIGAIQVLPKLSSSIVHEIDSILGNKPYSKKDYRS

[7] = biological target: Voltage-gated potassium channel subunit beta-2 (Rattus norvegicus) (UniProt P62483); test: KvBeta positive modulators, primary screen, biochemical, NADPH fluorescence (AID 623;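 active = NADPH fluorescence slope more negative than the mean of all samples by about 3 SD, 99.7% confidence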;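 also: fluorescence intensity change per second fitted from 20 to 320 s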); settings: Recombinant KvBeta, NADPH fluorescence decrease slope, 10 min; at 10 µM; stronger effect = lower value
[8] = biological target: Alpha-2C adrenergic receptor (Homo sapiens) (UniProt P18825); test: modulators of alpha2C/GIRK thallium flux, primary screen, cell-based, HEK293 alpha2C/GIRK1/2 (AID 624;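 active = fluorescence slope after compound addition differing from the mean of all screened samples at 99.7% confidence, in either direction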;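 also: slope of fluorescence ratio to pre-addition baseline per second over 15 to 24 s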); settings: thallium flux BTC fluorescence, at 10 µM, actives lie on both sides
Sequence of Alpha-2C adrenergic receptor (Homo sapiens) (P18825 whole entry, looked up): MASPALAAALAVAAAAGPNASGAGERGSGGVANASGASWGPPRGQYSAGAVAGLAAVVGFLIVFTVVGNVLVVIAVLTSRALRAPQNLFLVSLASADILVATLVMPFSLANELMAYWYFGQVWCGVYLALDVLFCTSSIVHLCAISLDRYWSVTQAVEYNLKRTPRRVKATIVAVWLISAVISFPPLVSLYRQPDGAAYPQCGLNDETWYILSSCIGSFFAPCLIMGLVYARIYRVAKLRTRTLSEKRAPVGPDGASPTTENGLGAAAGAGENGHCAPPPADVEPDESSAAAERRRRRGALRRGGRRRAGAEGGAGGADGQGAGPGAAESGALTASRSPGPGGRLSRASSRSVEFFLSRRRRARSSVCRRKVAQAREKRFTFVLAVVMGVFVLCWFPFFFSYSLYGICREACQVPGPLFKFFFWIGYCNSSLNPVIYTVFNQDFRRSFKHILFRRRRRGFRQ

[9] = inhibitors of larval lipid processing in zebrafish, primary screen, whole organism, PED6 fluorescence, gall bladder and intestine (AID 686;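 active = a full or partial loss of lipid-probe fluorescence in the fish gall bladder, intestine or both, judged by eye; inactive = no fluorescence loss, or compound toxic to the fish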;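 also: larvae 5 to 7 days old with five fish per well; signal comes from phospholipase A2 cleavage of quenched PED6 carried via bile; overnight exposure to compound and PED6 before scoring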); settings: Zebrafish larvae PED6 lipid processing, fluorescence scoring; screened at 20 µM (by protocol)
[10] = inhibitors of Chlamydomonas gravitaxis, primary screen, whole organism, Chlamydomonas reinhardtii, WT vs cilia-less mutant, absorbance, 96-well (AID 463189); settings: OD600 absorbance, 2 days, at 10 µM, stronger effect = higher value;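 also: 0% = wild type cc124 cells in DMSO and 100% = ciliumless bld1 mutant cells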
[11] = inhibitors of Sendai virus-induced IRF3 signaling, primary screen, TLR/RLR signaling modifier project, cell-based, Sendai virus stimulus, luciferase, 10K MLSCN set (AID 602276;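 active = inhibition at or above 50% at 10 µM; inactive = inhibition below 50%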;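 also: firefly luciferase from ISG56 promoter only with Renilla not read in this screen; 0% = Sendai virus plus DMSO and 100% = medium plus DMSO without virus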); settings: HEK293 RL24 IRF3 luciferase reporter, at 10 µM, stronger effect = higher value
[12] = inhibitors of poly I:C-induced TLR3 signaling, primary screen, cell-based, poly I:C stimulus, luciferase, 10K MLSCN set (AID 602277;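 active = inhibition of the reporter signal at or above 50%; inactive = inhibition below 50%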); settings: HEK293-TLR3 RL24 IRF3 luciferase reporter, at 10 µM, stronger effect = higher value
[13] = measured here: cell density z-score
[14] = measured here: nuclear c-Myc green intensity z-score
[15] = measured here: nuclear pErk red intensity z-score, stronger effect = higher value

Compound	cell count [1]	inhibition [1]	inhibition of aggregation [2]	nuclei count [2]	inhibition [3]	nuclei count [3]	z-score [4, 13]	z-score [4, 14]	z-score [4, 15]	inhibition [5]	fluorescence slope [6]	NADPH fluorescence slope [7]	slope [8]	outcome [9]	inhibition [10]	inhibition [11]	inhibition [12]
Cc1c(Cl)cccc1Nc1ccccc1C(=O)O	612	-8.8% (inactive)	17.9% (inactive)	108%	-156% (inactive)	129%	-0.93	-0.312	1.31	5.42% (inactive)	-0.466 (inactive)	-4.7e-06 (inactive)	0.00655 (inactive)	inactive	-6.31% (inactive)	4.32% (inactive)	19.5% (inactive)
CCCCOc1ccc(C(=O)CCN2CCCCC2)cc1	591	-10.4% (inactive)	4.2% (inactive)	92.4%	-91.6% (inactive)	114%	0.144	-0.213	-1.06	7.39% (inactive)	-0.421 (inactive)	-5.1e-05 (inactive)	0.00405 (inactive)	inactive	61.3% (active)	4.68% (inactive)	21.9% (inactive)
Cc1cc(C)nc(NC(=O)c2ccc(OC(C)C)cc2)n1	520	-2.7% (inactive)	-1.7% (inactive)	110%	-53% (inactive)	123%	0.524	1.41	-0.231	17% (inactive)	-0.449 (inactive)	-4.9e-05 (inactive)	0.00572 (inactive)	inactive	-2.45% (inactive)	-1.16% (inactive)	-12.9% (inactive)
CC1CCc2cc(F)cc3c(O)c(C(=O)NCC4CCCO4)c(=O)n1c23 (stereo not given)	553	2.6% (inactive)	1.2% (inactive)	83.8%	-28.6% (inactive)	134%	-0.0424	-0.796	-0.351	-8.76% (inactive)	-0.395 (inactive)	1.7e-06 (inactive)	0.0054 (inactive)	inactive	11.8% (inactive)	4.8% (inactive)	8.44% (inactive)
CSC1=C(C#N)C(C)CC(=O)N1 (stereo not given)	552	-5.8% (inactive)	-2% (inactive)	112%	1.9% (inactive)	108%	-0.957	-0.437	0.604	-5.89% (inactive)	-0.51 (inactive)	-6.2e-05 (inactive)	0.00463 (inactive)	inactive	19.4% (inactive)	13.8% (inactive)	12.5% (inactive)
Cn1c(=O)n(CCC(=O)O)c2ccccc21	429	-3.4% (inactive)	7.9% (inactive)	96.9%	-65.4% (inactive)	159%	-0.862	-1.01	0.787	-9.7% (inactive)	-0.405 (inactive)	-5.3e-05 (inactive)	0.00491 (inactive)	inactive	1.78% (inactive)	16.2% (inactive)	22.9% (inactive)
CCSC(SCC)[C@H](O)[C@@H](O)[C@H](O)[C@H](O)CO	619	-2.2% (inactive)	-0.2% (inactive)	107%	-75.4% (inactive)	116%	-0.857	-0.361	-0.437	-4.44% (inactive)	-0.451 (inactive)	1.5e-05 (inactive)	0.00559 (inactive)	inactive	-8.68% (inactive)	10.6% (inactive)	28.3% (inactive)
Cc1cc(-c2ccccc2)nnc1NCCN1CCOCC1	674	5.8% (inactive)	-29.4% (inactive)	99.9%	-64.4% (inactive)	119%	0.561	0.88	0.22	25.7% (inactive)	-0.472 (inactive)	-2e-05 (inactive)	0.00515 (inactive)	inactive	15.7% (inactive)	13.3% (inactive)	33.7% (inactive)
COc1ccccc1N1CCN(CC(O)COc2cccc3ccccc23)CC1 (stereo not given)	617	-3.6% (inactive)	-18.7% (inactive)	108%	-26.2% (inactive)	107%	0.673	-1.31	-2.39	8% (inactive)	-0.431 (inactive)	-7.7e-05 (inactive)	0.00349 (inactive)	inactive	7.05% (inactive) and 42.9% (inactive)	16.5% (inactive)	36.9% (inactive)
O=C(NCc1ccco1)c1cnn2c(C(F)(F)F)cc(-c3ccco3)nc12	480	-4.4% (inactive)	-12.5% (inactive)	95.1%	-34.8% (inactive)	118%	-0.634	0.493	-1.31	11.3% (inactive)	-0.421 (inactive)	-6.2e-05 (inactive)	0.00539 (inactive)	inactive	-15.7% (inactive)	16% (inactive)	24.8% (inactive)
CCCCC[C@H](O)/C=C/C1=C(CCCCCCC(=O)O)C(=O)CC1	582	-10.1% (inactive)	-18.7% (inactive)	109%	-15.5% (inactive)	111%	0.0464	-0.541	-1.16	-0.493% (inactive)	-0.474 (inactive)	-5.2e-05 (inactive)	0.00393 (inactive)	inactive	-11.8% (inactive)	7.96% (inactive)	34.1% (inactive)
CN(C=C1C(=O)CC(C)(C)CC1=O)CCN1CCNCC1	624	-4.9% (inactive)	-3.7% (inactive)	97.1%	-43.7% (inactive)	121%	-0.672	-0.802	1.89	-1.98% (inactive)	-0.519 (inactive)	-5.2e-05 (inactive)	0.00485 (inactive)	inactive	6.8% (inactive)	14.6% (inactive)	16.6% (inactive)
COc1ccc(Cn2c(CCCO)nc3ccccc32)cc1OC	577	-7.7% (inactive)	-17% (inactive)	105%	-84% (inactive)	122%	-0.981	1.12	1.14	-5.89% (inactive)	-0.412 (inactive)	-4.3e-05 (inactive)	0.0064 (inactive)	inactive	2.72% (inactive)	13.3% (inactive)	22.4% (inactive)
C[C@]12CC[C@@H]3c4ccc(O[C@@H]5O[C@H](C(=O)O)[C@@H](O)[C@H](O)[C@H]5O)cc4CC[C@H]3[C@@H]1C[C@@H](O)[C@@H]2O	606	-2.6% (inactive)	-0.5% (inactive)	90.1%	-146% (inactive)	127%	0.0825	-0.52	-0.309	1.48% (inactive)	-0.487 (inactive)	-4.1e-05 (inactive)	0.00431 (inactive)	inactive	-2.21% (inactive)	15% (inactive)	32.3% (inactive)
O=C(CSc1nnc(-c2ccco2)c(-c2ccco2)n1)Nc1ccccc1	582	-9.5% (inactive)	-9.2% (inactive)	100%	-30.7% (inactive)	123%	0.318	-1.08	1.26	1.6e-07% (inactive)	-0.358 (inactive)	-1.6e-05 (inactive)	0.00359 (inactive)	inactive	17.3% (inactive)	-13.8% (inactive)	6.55% (inactive)
CCn1cc(C(=O)O)c(=O)c2cc(F)c(N3CCNCC3)cc21	576	-6.9% (inactive)	13% (inactive)	87.7%	-31% (inactive)	108%	0.515	-1.04	1.05	-6.41% (inactive)	-0.472 (inactive)	1.5e-05 (inactive)	0.00555 (inactive)	inactive	-5.87% (inactive)	-0.442% (inactive)	10.8% (inactive)
CN(C)CCCN1c2ccccc2Sc2ccc(Cl)cc21	556	0% (inactive)	14.2% (inactive)	101%	-64.8% (inactive)	123%	1.02	0.553	-0.0543	-0.828% (inactive)	-0.472 (inactive)	-6e-05 (inactive)	0.00356 (inactive)	inactive	67.6% (active) and 162% (active)	16.5% (inactive)	40.1% (inactive)
Cn1cc(NC(=O)c2cc(NC(=O)c3cc(NC=O)cn3C)cn2C)cc1C(=O)NCCC(=N)N	571	-3.6% (inactive)	-13.8% (inactive)	96.4%	-15.4% (inactive)	95.1%	-1.3	0.0863	-0.177	-0.493% (inactive)	-0.499 (inactive)	-3.2e-05 (inactive)	0.00517 (inactive)	inactive	-16.5% (inactive)	19.8% (inactive)	37.3% (inactive)
COc1ccc(NC(=O)CSC2=C(C#N)C(c3ccco3)C3=C(CCCC3=O)N2)c(OC)c1 (stereo not given)	429	1.6% (inactive)	-5.2% (inactive)	95.8%	-47.9% (inactive)	104%	-1.49	0.542	0.619	13.4% (inactive)	-0.456 (inactive)	-9.4e-06 (inactive)	0.00706 (inactive)	inactive	26.6% (inactive)	17.5% (inactive)	18.8% (inactive)
CC(=O)N=c1sc(S(N)(=O)=O)nn1C	541	-11.9% (inactive)	7.8% (inactive)	88.8%	-94% (inactive)	104%	0.515	1.15	1.01	9.37% (inactive)	-0.454 (inactive)	-6.4e-05 (inactive)	0.00535 (inactive)	inactive	13.4% (inactive)	4.97% (inactive)	15.9% (inactive)
